The source of these data is article PMC10726135, “HNF4α isoforms regulate the circadian balance between carbohydrate and lipid metabolism in the liver”.

The full ranking holds about 18,000 sequences; the median of “log2 normalized intensity” is about 0.39, and the highest 2% start at about 6.6. The sample as a whole holds a higher share of the highest values than the screen did.

The target in this test is T1, HNF4alpha2 (COS-7 nuclear extract) (Homo sapiens, UniProt P41235 1-474).
T1 sequence: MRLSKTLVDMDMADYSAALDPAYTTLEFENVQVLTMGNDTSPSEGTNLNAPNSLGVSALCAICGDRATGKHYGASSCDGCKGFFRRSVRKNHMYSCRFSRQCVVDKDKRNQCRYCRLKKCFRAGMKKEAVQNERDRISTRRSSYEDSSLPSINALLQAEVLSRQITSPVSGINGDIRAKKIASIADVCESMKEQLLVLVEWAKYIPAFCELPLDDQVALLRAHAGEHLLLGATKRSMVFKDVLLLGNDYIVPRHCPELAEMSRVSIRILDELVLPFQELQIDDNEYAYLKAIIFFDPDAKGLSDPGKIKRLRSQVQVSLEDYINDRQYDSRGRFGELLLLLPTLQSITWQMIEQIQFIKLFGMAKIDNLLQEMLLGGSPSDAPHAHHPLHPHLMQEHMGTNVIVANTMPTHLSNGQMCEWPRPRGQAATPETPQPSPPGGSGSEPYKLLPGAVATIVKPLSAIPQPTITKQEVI
Description: protein-binding microarray; COS-7 nuclear extract on double-stranded Agilent 4x180k PBM; binding buffer, salt, pH and temperature not given in the material; high values mean tight binding. The settings on record: chain copies: 2; label: 3' end of strand 1 on the slide; dsDNA, one strand shown. Put shortly:
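COS-7 cells were transiently transfected by CaPO4 with an expression vector for a human HNF4α isoform, and nuclear extracts were prepared from them. The extracts were applied to a custom Agilent SurePrint G3 4x180k array of double-stranded ~60-nt oligonucleotides, with ~44,000 test sequences spotted in quadruplicate. An Agilent G2565CA scanner imaged bound HNF4α at 2-µm resolution. Binding signal is the background-corrected, normalized gProcessedSignal from Agilent software.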
Turning to “GTTCTGTACTTTGGAACCTGAAAGAGCAACGCCTAGGGAGATTAGAGTATCGGTCGA”, the binding signal is 3.87 log2 normalized intensity.
As to “ATTCCAAGAAGAGCCAATAGTACACATCAAGCCTAGGGAGATTAGAGTATCGGTCGA”, the binding signal came out at -0.572 log2 normalized intensity.
As for “TCACTGTAACCTTTGCCCCCCAAGTTGAAGGCCTAGGGAGATTAGAGTATCGGTCGA”, the figure is 6.72 log2 normalized intensity; as for “AATTCCCTGCAAGGACAAAGGTCATGTTTTGCCTAGGGAGATTAGAGTATCGGTCGA”, 6.26 log2 normalized intensity.
As for “TCCTTTTGACCACAGTTATCTCCCCAGCTTGCCTAGGGAGATTAGAGTATCGGTCGA”, the figure is 2.47 log2 normalized intensity; as for “GACCAGTCTGCCTGACTCCAGAGTCCAAACGCCTAGGGAGATTAGAGTATCGGTCGA”, 2.77 log2 normalized intensity.
As for “AGTATATTGGCTTGGCTGTGTCCCTTGACCGCCTAGGGAGATTAGAGTATCGGTCGA”, the figure is 3.04 log2 normalized intensity; as for “CCCAGGTCCAGCCTTTGGGCAGGGGCATCCGCCTAGGGAGATTAGAGTATCGGTCGA”, -0.72 log2 normalized intensity.
As to “TCCTCCCCTCCCCTCCCCCCACTCAAAATAGCCTAGGGAGATTAGAGTATCGGTCGA”, the binding signal came to 6.79 log2 normalized intensity.
In the case of “ATTCTTTGCCATGACCTTTGAAGCCCAGAAGCCTAGGGAGATTAGAGTATCGGTCGA”, the binding signal came out at 4.66 log2 normalized intensity.
As for “CCCACAGAGGGGGTTTGTTTTTTGCCCTTTGCCTAGGGAGATTAGAGTATCGGTCGA”, the figure is 4.6 log2 normalized intensity; as for “TTGACCTTTGGCCAAGGGCAGTGTTTGCCCGCCTAGGGAGATTAGAGTATCGGTCGA”, 5.35 log2 normalized intensity; as for “CTGGCTTTCATTCCACTGACTTGCAACCTTGCCTAGGGAGATTAGAGTATCGGTCGA”, 0.803 log2 normalized intensity.
“ATCCTTCTTGACCAGGCAAGCTTGACCTTTGCCTAGGGAGATTAGAGTATCGGTCGA”: the binding signal was found to be 7.07 log2 normalized intensity.
In the case of “CGCTCCCCGACCTCCTGCTGCAGCTCTGGGGCCTAGGGAGATTAGAGTATCGGTCGA”, the binding signal came out at 0.0682 log2 normalized intensity.
In the case of “CCCCCTTTTGCTTTCCGTTAGGCTACAGTGGCCTAGGGAGATTAGAGTATCGGTCGA”, the binding signal is 1.03 log2 normalized intensity.
“TTAATGTGCTTGTCTGACTGCTGCCAAAGGGCCTAGGGAGATTAGAGTATCGGTCGA”: the binding signal worked out at -0.631 log2 normalized intensity.
Regarding “CCTTGCTATGGAGTGGACTTTGGCTTATGCGCCTAGGGAGATTAGAGTATCGGTCGA”, the binding signal stood at 6.18 log2 normalized intensity.
On to “AGATCATCCTGCAGTTCCTGATCTTTGACCGCCTAGGGAGATTAGAGTATCGGTCGA”, for which the binding signal was found to be 7.04 log2 normalized intensity.
Under “CTCACAGAGTGGAGTCTTCCGTTTGATAGAGCCTAGGGAGATTAGAGTATCGGTCGA” stands -0.436 log2 normalized intensity.
On to “GGTCAGCAATGTGGACTTTGTCCTGTGGGCGCCTAGGGAGATTAGAGTATCGGTCGA”, for which the binding signal came to 7.77 log2 normalized intensity.
As for “CCCATCGACCTTTGCTCCCGACTCTGAGGCGCCTAGGGAGATTAGAGTATCGGTCGA”, the figure is 5.07 log2 normalized intensity.
Under “AAGATTTATCAGGTCTTTCTTTCAGAACAGGCCTAGGGAGATTAGAGTATCGGTCGA” stands 0.622 log2 normalized intensity.
As for “CATCATCTTGTAATCTGCTTCCAGTTCCATGCCTAGGGAGATTAGAGTATCGGTCGA”, the figure is 0.0747 log2 normalized intensity.
For the sequence “TGAGAGAGCATCCAGATAAAGCTGAAGAAAGCCTAGGGAGATTAGAGTATCGGTCGA”, the binding signal was determined as -0.814 log2 normalized intensity.
As for “GCATGGCTCAGTCCAAGTCCAAAGGTCTGAGCCTAGGGAGATTAGAGTATCGGTCGA”, the figure is 5.39 log2 normalized intensity; as for “AACCTTCATCTCTCTTTGTTGACATCTGCTGCCTAGGGAGATTAGAGTATCGGTCGA”, 0.528 log2 normalized intensity; as for “GAGCAGCACTTTTGGAGTTTGACCTGGAGCGCCTAGGGAGATTAGAGTATCGGTCGA”, 5.38 log2 normalized intensity.
For the sequence “GGACTTTGGGCTGTGTTTTGCCCCTGCAGAGCCTAGGGAGATTAGAGTATCGGTCGA”, the binding signal was 3.66 log2 normalized intensity.
Regarding “CATGAAGGTCTCCTTGACTTCAAAGGCATTGCCTAGGGAGATTAGAGTATCGGTCGA”, the binding signal was 0.693 log2 normalized intensity.
Under “GTGGGTGCCAAACAAAAAGGGCAAAGGTCAGCCTAGGGAGATTAGAGTATCGGTCGA” stands 8.12 log2 normalized intensity; under “CTGGACTTTGGCTGCAAAATTTGAACAAAAGCCTAGGGAGATTAGAGTATCGGTCGA”, 1.55 log2 normalized intensity.
As for “GTGGGAGAGCAAGGGTCAAGGGTCATTTGTGCCTAGGGAGATTAGAGTATCGGTCGA”, the figure is 6.7 log2 normalized intensity; as for “ATGCTAAAGTCTACATTCTAGATGACCCCTGCCTAGGGAGATTAGAGTATCGGTCGA”, 5.66 log2 normalized intensity; as for “CTTTATACCTGTACGTTACTCTGTACCTCGGCCTAGGGAGATTAGAGTATCGGTCGA”, 1.19 log2 normalized intensity.
Under “CTGACCTTTGCCCCCAGCCTCTCACAGTAGGCCTAGGGAGATTAGAGTATCGGTCGA” stands 6.87 log2 normalized intensity; under “ATTGGAAGCTCTTTCCCTCCACCAAGTTTCGCCTAGGGAGATTAGAGTATCGGTCGA”, 0.191 log2 normalized intensity.
For “GGTGACCCCTCAGTTTTTCTCTTTTGACCTGCCTAGGGAGATTAGAGTATCGGTCGA”, the binding signal was 4.09 log2 normalized intensity.
Turning to “AGTACCTCTCAAAAATCTCACTCACCCTAAGCCTAGGGAGATTAGAGTATCGGTCGA”, the binding signal is -0.279 log2 normalized intensity.
As to “AGCTGGGCCTGTGCTGGGGACAAAAGCTGAGCCTAGGGAGATTAGAGTATCGGTCGA”, the binding signal is -0.959 log2 normalized intensity.
As for “GGAAAGAACAGGTCAAAGGTCAGTTTCTTTGCCTAGGGAGATTAGAGTATCGGTCGA”, the figure is 7.28 log2 normalized intensity; as for “GGGCACCGCCTCCACACCCCAGCCTGCCCTGCCTAGGGAGATTAGAGTATCGGTCGA”, 3.1 log2 normalized intensity.
Under “AGGCCAGCTCATAGGGATCAGATAAGAAGTGCCTAGGGAGATTAGAGTATCGGTCGA” stands -0.997 log2 normalized intensity; under “GCAAACCTACCTGAACTTTGCCCCAGAGGAGCCTAGGGAGATTAGAGTATCGGTCGA”, 5.9 log2 normalized intensity; under “ATATCCTGACTGCTGACCTTTAAGCCTATAGCCTAGGGAGATTAGAGTATCGGTCGA”, 3.85 log2 normalized intensity.
